High-throughput results (PubChem BioAssay)
RAM network inh: inhibitors of the yeast RAM network, primary screen, dse1pr::URA3 reporter, 5-FOA selection; 190,000 tested, 1.8% active; inhibition, % at 50 µM; S. cerevisiae dse1pr::URA3 reporter, 5-FOA growth OD615, 2 d; analog-sensitive cbk1-as2 kinase mutant strain;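 active means inhibition above a set limit, 3 SD over mean compound inhibition, cut at about 8.4% in these data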;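 further: 0% = DMSO-only wells with no growth and 100% = 10 µM 1-NA-PP1 full growth; inhibition rescues growth on 5-FOA so higher OD means more RAM inhibition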
PG9 Ab binder: binders of HIV-1 gp120 antibody PG9, primary screen, biochemical, TR-FRET; HIV-1 gp120 / PG9 antibody interaction; TR-FRET gp120-PG9 antibody binding; inhibition, % at 6.7 µM; 360,000 tested, 0.43% active; AID 624416, 2012; in the data active means inhibition above about 8.5%
EP2 mod: EP2 receptor modulators, cAMP readout, primary screen, cell-based, HTRF cAMP, PGE2 stimulation | Prostaglandin E2 receptor EP2 subtype (Homo sapiens), P43116 | EP2-expressing cells, cAMP HTRF FRET, PGE2 co-stimulation | induction, % at 25 µM | 260,000 tested, 0.83% active | AID 940, 2007;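 active means compounds whose cAMP rise, as percent of the full-agonist control response, exceeds 60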;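 further: rat C6 glioma line stably carrying human EP2 under a CMV promoter; the protocol text gives 20 µM as final concentration; 100% = response of wells given 1 µM PGE2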
Target sequence (P43116 whole entry, looked up): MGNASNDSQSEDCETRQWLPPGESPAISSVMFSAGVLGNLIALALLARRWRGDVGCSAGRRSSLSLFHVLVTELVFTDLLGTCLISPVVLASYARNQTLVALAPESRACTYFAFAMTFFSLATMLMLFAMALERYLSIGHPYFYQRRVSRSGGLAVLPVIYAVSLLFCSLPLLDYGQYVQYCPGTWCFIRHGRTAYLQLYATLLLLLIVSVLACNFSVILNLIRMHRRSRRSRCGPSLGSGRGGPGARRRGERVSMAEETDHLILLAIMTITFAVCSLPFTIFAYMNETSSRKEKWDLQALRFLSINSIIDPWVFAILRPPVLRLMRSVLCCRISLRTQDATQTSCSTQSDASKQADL
PGE2 EP2 inh: human EP2 receptor antagonists, primary screen, TR-FRET cAMP, C6 glioma cells | inhibition, % at 25 µM | Prostaglandin E2 receptor EP2 subtype (Homo sapiens), P43116 | 260,000 tested, 0.52% active | C6 glioma cells expressing human EP2; cells stimulated with saturating PGE2;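 active means percent inhibition above 40 after rounding to a whole number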;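 further: rat C6 glioma host cells with rolipram phosphodiesterase inhibitor present; the protocol text gives 20 µM as final concentration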
SKN-1 inh: suppressors of acrylamide-induced Pgst-4::GFP reporter in worms, primary screen, SKN-1 inhibitor project, whole organism, uHTS, GFP/RFP fluorescence ratio, strain VP596; 360,000 tested, 0.49% active; C. elegans VP596 Pgst-4::GFP/RFP ratio, 24 h; inhibition, % at 21.8 µM; AID 624304, 2012;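 active means interference check ratio from 0.5 to 1.5 plus GFP to RFP signal ratio inhibition reaching or exceeding a fixed threshold, cut at about 30% in these data, passing the limit was not always enough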
NR1D1 modulator: modulators of Rev-erb alpha DNA binding, primary screen, biochemical, FITC-DNA, fluorescence polarization, uHTS; Nuclear receptor subfamily 1 group D member 1 (Homo sapiens), P20393; 370,000 tested, 0.79% active; Rev-erbα–FITC-DNA binding, 90 min; AID 1259318, 2017; activity, % at 10 µM;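 active means activity above about 14%, limit read from the data; passing the limit was not always enough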;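 further: 0% = DMSO wells with 35 nM protein and 100% = DMSO wells with 750 nM protein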
Active calls of the source: *; . = no result given. This is a sample that favours compounds with a hit; in the whole collection about 2.9% have one here.

SMILES	RAM network inh	PG9 Ab binder	EP2 mod	PGE2 EP2 inh	SKN-1 inh	NR1D1 modulator
Cc1onc(-c2ccncc2)c1C(=O)NCCCN1CCCc2ccccc21	.	.	-66	7	.	.
CC(=O)NCCn1c(C)cc2ccccc21	1	0	-2	13	49*	-1
Cc1cc(C)n(Cc2ccc(Cl)cc2Cl)c(=O)c1S(=O)(=O)c1ccccc1	8.9*	-1	62*	10	-12	1
O=C(c1cnn2cccnc12)N1C2CCC1CC(c1ccc(F)cc1)C2 (configuration not stated)	.	.	-57	.	.	.
CCCCC[C@H](O)/C=C/[C@@H]1[C@H]2C/C(=C/CCCC(=O)O)O[C@H]2C[C@H]1O	.	.	.	.	.	9
CCOc1ccc(C(=O)OCC(=O)NC(C)C)cc1	1	-2	16	1	-2	-11
Nc1nc(N)c2cc(Sc3ccc4ccccc4c3)ccc2n1	.	0	-44	53*	3	5
CC(C)n1c(=O)[nH]c2c(C(N)=O)nc(-c3ccc(Cl)cc3)nc21	.	.	9	7	.	.
CC1(C)N([O-])c2cc([N+](=O)[O-])ccc2[N+]1=O	.	-1	-45	87*	.	0
COc1ccc(C(=O)COC(=O)c2cc(S(=O)(=O)NCc3ccccc3)ccc2O)cc1	9.1*	-1	16	5	6	5
CCOc1ccc2nc(NC(=O)CN3CCC(n4nnc5cc(C(F)(F)F)ccc54)CC3)sc2c1	6	0	5	16	39*	-2
CCOC(=O)C1=C(C)N(C)C(=S)NC1c1cccc(Cl)c1Cl (configuration not stated)	5	-2	64*	9	7	4
Cc1cccc(N/C=C/C(=O)c2ccc(Cl)cc2)c1	.	1	.	.	27	2
CN1/C(=C\C(=O)COC(=O)CNC(=O)c2ccccc2F)C(C)(C)c2ccccc21	0	0	-34	9	11	7
CCCc1nc(SCC(=O)Nc2ccc(C)cc2C)c2ccccc2n1	.	.	-16	10	.	.
CCN(CC)CCNC(=O)c1ccc2c(c1NCCO)C(=O)c1ccccc1C2=O	.	-24	-59	56*	42*	-7
CC(C)c1ccc(NC(=O)NCc2cccnc2)cc1	.	-2	.	.	39*	2
CCc1nc(N)c(C#N)c(-c2ccccc2)c1C	.	.	3	9	.	.
CCCCCCn1c(N2CCC(C(N)=O)CC2)nc2c1c(=O)n(C)c(=O)n2C	-1	-3	-2	12	45*	-5
CCOC(=O)c1cnc2ccc(F)cc2c1NCCCN1CCOCC1	.	.	-8	11	.	.
COC(=O)c1cc(NC(=O)CC2SC(=Nc3ccccc3)N(CCc3c[nH]c4ccccc34)C2=O)cc(C(=O)OC)c1 (configuration not stated)	7	0	-10	11	36*	.
COC(=O)[C@H](C)[C@@H]1C[C@@]1(C)[C@@H](NC(=O)OCc1ccccc1)c1ccccc1	8.6*	-3	49	10	-4	-7
CC(C)(C)C(=O)NC1CCN(C(=O)Nc2cccc(Cl)c2)CC1	.	.	-18	5	.	.
CCCCCCCCOC(=O)CCc1c(C)[nH]c(=S)[nH]c1=O	8.8*	1	4	-3	-2	-1
Cc1cccc(N(CC(O)CON=C2c3ccccc3-c3ccccc32)S(C)(=O)=O)c1 (configuration not stated)	9.8*	-1	-8	14	4	5
SMILES	RAM network inh	PG9 Ab binder	EP2 mod	PGE2 EP2 inh	SKN-1 inh	NR1D1 modulator
COc1ccc(C(=O)CSc2nc3c(C)c(C)ccc3cc2C#N)cc1OC	.	.	33	50*	.	.
C=CCN1C(=O)C(Cc2ccc(SC(F)F)cc2)SC1=Nc1ccc(C(=O)O)cc1 (configuration not stated)	8.7*	1	16	-5	8	6
CC(C)[C@H](Cn1nc(-c2cccs2)ccc1=O)NC(=O)c1cc(C2CC2)on1	.	.	-25	8	.	.
O=C(c1ccccc1)c1nc2ccccc2n(CCCn2c(=O)c(C(=O)c3ccccc3)nc3ccccc32)c1=O	9.6*	-2	6	8	-5	-1
O=[N+]([O-])c1ccc(C2CC(c3ccccc3)=Nc3ccccc3S2)cc1 (configuration not stated)	.	-2	28	17	12	7
COc1cc(/C=N/NC(=O)c2cccc([N+](=O)[O-])c2)ccc1OCc1ccccc1	3	0	-8	2	-6	-6
O=C(COC(=O)C12CC3CC(CC(O)(C3)C1)C2)Nc1cccc(Br)c1	.	0	.	.	38*	2
Cc1cc(Oc2ccc3ccccc3c2)nc(SCC(=O)c2ccccc2)n1	11*	-1	50	10	1	-1
Cc1cc(C)c2nc(SCC(=O)Nc3ccc(S(=O)(=O)N4CCCC4)cc3)c(C)cc2c1	3	2	14	3	4	13
O=C(NC1CCCCC1)C(c1ccco1)N(Cc1ccc2c(c1)OCO2)C(=O)Cc1cccs1 (configuration not stated)	.	.	87*	10	.	.
COc1ccc2c(c1)Cc1sc(NC(=O)c3ccccc3)nc1-2	2	-2	-48	13	42*	-5
CCCCCCCCCC(=O)NNC(=O)c1c(O)c2ccccc2n(CCC)c1=O	5	-1	-6	11	-4	0
C=CCn1c(N)c(C(=O)Nc2ccc(C)c(C)c2)c2nc3ccccc3nc21	6	0	10	11	40*	.
O=C(O)c1cc2c(cc1S(=O)(=O)O)[C@@H]1[C@@H]([C@H]3[C@H]2[C@]2(Cl)C(Cl)=C(Cl)[C@@]3(Cl)C2(Cl)Cl)[C@]2(Cl)C(Cl)=C(Cl)[C@@]1(Cl)C2(Cl)Cl	.	.	73*	45*	.	.
Cc1ccc(N(Cc2cccs2)C(=O)c2cc3ccccc3oc2=O)cc1	.	.	24	7	.	.
Cc1[nH]nc(Nc2c(C)n(C)n(-c3ccccc3)c2=O)c1[N+](=O)[O-]	.	.	-4	7	.	.
CCOC(=O)C(=CNc1cc(C)ccc1-n1cccc1)C(=O)OCC	.	1	65*	4	3	2
CCOc1cc(C)c(S(=O)(=O)Nc2ccc(F)cc2)cc1C	13*	-1	-28	6	29	-1
Cc1ccnn1CCNS(=O)(=O)c1ccc2c(c1)NC(=O)CO2	.	.	-40	4	.	.
N#CC1=C(N)N(c2ccc(F)cc2)C2=C(C1c1ccc(O)cc1)S(=O)(=O)CC2 (configuration not stated)	2	-5	0	4	35*	-5
CCOC(=O)CC(=O)CSc1nc2c(sc(=S)n2-c2ccc(C)c(C)c2)c(=O)[nH]1	.	-3	.	.	-5	4
O=C(Nc1ccc(N2CCOCC2)c(Cl)c1)c1ccccc1I	.	.	-99	21	.	.
